Source: PubChem (several laboratories)
A selection: hits, their analogues and other compounds. The true share with any hit is near 4.5%.
dFosB act: enhances mouse delta FosB homodimer DNA binding | 340,000 compounds, 0.99% hits | AID 493131 | activation, % at 25 µM | P13346 | purified delta FosB, TAMRA-CDK5 oligo fluorescence polarization; percent of positive-control signal above neutral wells;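 active = mean activation above about 17%, with every replicate also reaching it, limit read from the data, passing the limit was not always enough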
Rpn11 block: Rpn11 (human) deubiquitinase inhibition; O00487; human 26S proteasome, Ub4-pepOG fluorescence polarization; 20S core pre-blocked with epoxomicin; inhibition, % at 20 µM; 360,000 compounds, 0.59% hits; AID 588493;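 active = inhibition at 20 µM, scaled to each plate's controls, above about 33%, limit read from the data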
Target sequence (O00487 whole entry, looked up): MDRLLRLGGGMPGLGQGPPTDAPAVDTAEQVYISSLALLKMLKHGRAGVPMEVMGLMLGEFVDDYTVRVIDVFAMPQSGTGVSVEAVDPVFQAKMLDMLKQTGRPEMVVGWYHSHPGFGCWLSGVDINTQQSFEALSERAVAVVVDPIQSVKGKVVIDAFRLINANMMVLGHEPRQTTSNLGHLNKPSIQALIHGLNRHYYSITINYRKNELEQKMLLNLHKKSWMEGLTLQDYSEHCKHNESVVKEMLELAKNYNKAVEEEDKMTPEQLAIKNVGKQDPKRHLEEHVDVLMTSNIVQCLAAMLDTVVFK
EBNA-1 inh: blocks EBNA-1 binding to DNA | EBNA-1 DNA binding, fluorescence polarization | inhibition, % at 14.8 µM | 300,000 compounds, 0.34% hits | AID 1950; in the data active = inhibition above about 28%
TPT1 inh: blocks Candida albicans tRNA 2'-phosphotransferase. inhibition, % at 5 µM. 300,000 compounds, 0.81% hits. recombinant caTPT1, FP RNA substrate dephosphorylation;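 active = inhibition above the mean of all tested compounds plus 3 SD, set per screening campaign, cut at about 24% in these data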;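 note: plate controls were DMSO alone for no effect and ferristatin control at 100 nM for full effect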
ZTA counter: blocks Epstein-Barr virus ZTA, an EBNA-1 counter-screen. P03206. inhibition, % at 11 µM. ZTA-DNA binding, fluorescence polarization. 320,000 compounds, 0.15% hits; in the data active = inhibition above about 33%
NR3A LBD binder: modulates the human NR3A ligand-binding domain. AID 1259313. 340,000 compounds, 2.5% hits. NR3A LBD differential scanning fluorimetry, Tm shift; 0% = protein alone, 100% = glycine-bound protein. Tm shift relative to glycine control, % at 25 µM;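 active = melting temperature shift of at least 10% of the positive control shift, at one fixed dose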
Active calls of the source: *.

`Cc1ccc2nc(C3CCCN(C(=O)NCc4ccccc4)C3)[nH]c2c1` (stereo unspecified) gave dFosB act -4, Rpn11 block -4, EBNA-1 inh 7, TPT1 inh 0, ZTA counter -13 and NR3A LBD binder 16*.
Screening Nc1nc(N)c(N=Nc2ccc(Cl)cc2)c(=O)[nH]1 returned dFosB act inconclusive, Rpn11 block 4, EBNA-1 inh 14, TPT1 inh -1, ZTA counter 12 and NR3A LBD binder 1.
Cc1ccc(NC(=O)Nc2ccnc(-c3cccnc3)n2)cc1 was read as dFosB act -23, Rpn11 block -4, EBNA-1 inh 9, TPT1 inh 0, ZTA counter -5 and NR3A LBD binder 34*.
For O=C(OCCOc1ccccc1)c1n[nH]c2ccccc12 the results were dFosB act -11, Rpn11 block -7, EBNA-1 inh -3, TPT1 inh 0, ZTA counter -18 and NR3A LBD binder -2.
Screening CC1=NCC(C)c2ccccc21 (stereo unspecified) returned Rpn11 block -2.
`O=C(Nc1nc2ccsc2c(=O)s1)c1ccc(F)cc1Cl` gave dFosB act 6, Rpn11 block 3, EBNA-1 inh -19, TPT1 inh -3, ZTA counter -13 and NR3A LBD binder 0.
`NS(=O)(=O)c1cccc(NC(=O)COC(=O)CCCc2c[nH]c3ccccc23)c1` gave dFosB act -6, Rpn11 block 1, EBNA-1 inh 8, TPT1 inh 6, ZTA counter 13 and NR3A LBD binder -2.
Screening Nc1ccc2c(c1)C(=O)c1cc([N+](=O)[O-])ccc1-2 returned dFosB act -5, Rpn11 block 16 and NR3A LBD binder 25*.
Screening Cc1ccc(C(=O)NCC(=O)OCC(=O)c2cc(C)n(Cc3ccco3)c2C)cc1 returned dFosB act 1, Rpn11 block -9, EBNA-1 inh 3, TPT1 inh -2, ZTA counter -14 and NR3A LBD binder 0.
`CC1(C)C2CCC1(C)C(OC(=O)CC(=O)O)C2` (stereo unspecified) gave EBNA-1 inh -5, TPT1 inh -4, ZTA counter -1 and NR3A LBD binder 10*.
O=[N+]([O-])c1cc(/C=N\O)ccc1Oc1ccc(F)cc1 was read as dFosB act 15, Rpn11 block 5, EBNA-1 inh -13, TPT1 inh 7, ZTA counter -7 and NR3A LBD binder 16*.
`Cc1cccc(OCC(=O)Nc2ccc(C(=O)Nc3ccccc3C(=O)O)cc2)c1` gave Rpn11 block 4.
`CCC(CC)COC(=O)C1=C(C)NC(=O)NC1c1cccc([N+](=O)[O-])c1` (stereo unspecified) gave dFosB act -13, Rpn11 block 2, EBNA-1 inh 10, TPT1 inh -1, ZTA counter 10 and NR3A LBD binder 2.
Cc1ccc(NC(=O)C(OC(=O)c2ccc(NC(N)=O)cc2)c2ccccc2)cc1Cl (stereo unspecified) was read as dFosB act inconclusive, Rpn11 block 0, EBNA-1 inh 3, TPT1 inh 4, ZTA counter 2 and NR3A LBD binder 26*.
N#C/C(=C/c1ccc(N2CCCCC2)cc1)c1cccc(F)c1 was read as dFosB act -5, Rpn11 block 38, EBNA-1 inh 4, TPT1 inh 14, ZTA counter 1 and NR3A LBD binder 12*.
Screening COc1cccc2cc(C(=O)Nc3ccccc3Cl)/c(=N/NS(=O)(=O)c3ccccc3)oc12 returned dFosB act -2, Rpn11 block 5, EBNA-1 inh 2, TPT1 inh -1, ZTA counter -3 and NR3A LBD binder 2.
Cc1ccc(C(=O)n2c(-c3ccccc3)cnc2SCC(=O)Nc2ccc(C)cc2C)cc1 was read as dFosB act 1, Rpn11 block -6, EBNA-1 inh -3, TPT1 inh -2, ZTA counter -12 and NR3A LBD binder 3.
O=C(NNC(=O)C1CCN(c2ncccn2)CC1)c1ccncc1 was read as dFosB act -5, Rpn11 block -11, EBNA-1 inh 1, TPT1 inh -1, ZTA counter 19 and NR3A LBD binder -1.
Cn1cc(-c2coc3c(C(=O)NCc4ccco4)cccc23)cn1 was read as Rpn11 block -3.
